HP1b binding inh – HTS for Inhibitors of HP1-beta Chromodomain Interactions with Methylated Histone Tails; AlphaScreen HP1-beta / biotin-H3K9me3 peptide binding; Potency, µM (series often up to 114 µM), without a hit: at the highest dose activity change, negative = inhibition, usual class: inhibitors; 390,000 tested, 0.56% active; further: potency means the concentration at half of the fitted maximal effect; nearly all actives have a fitted effect of over 70% in size
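HP1-beta protein (50 nM final) preincubated 30 min at room temperature with biotinylated H3(1-18)K9me3 peptide (50 nM) in PBS pH 7.4, 0.01% Tween-20, then compound added for 30 min. AlphaScreen streptavidin donor/nickel chelate acceptor beads (10 ug/mL final), 30 min dark, luminescence read.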
BAZ2B block – qHTS Assay for Inhibitors of BAZ2B. Bromodomain adjacent to zinc finger domain protein 2B (Homo sapiens), Q9UIF8. AlphaScreen BAZ2B-H3K14Ac peptide displacement. 360,000 tested, 4.4% active. AID 504333, 2011. Potency, µM (doses to about 114 µM), for the others: top-dose activity change, negative = inhibition, hits mostly inhibitors; further: potency means the concentration at half of the fitted maximal effect; on the % scale 0 is the no-effect control and ±100 the full control effect; nearly all actives have a fitted effect of over 60% in size
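Compounds, titrated to a top concentration of 110 uM, were incubated 30 min at room temperature with preformed BAZ2B/acetyl-K14 H3 peptide complex (50 nM each). Proximity signal was measured by AlphaScreen after 20 min with beads.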
G9a block – qHTS Assay for Inhibitors of Histone Lysine Methyltransferase G9a. Histone-lysine N-methyltransferase EHMT2 (Homo sapiens), Q96KQ7. G9a H3K9 monomethylation, AlphaScreen, 2 h. Potency, µM (titrated, usually from 102 µM), inactives show top-dose activity, negative = inhibition, hits mostly inhibitors. 350,000 tested, 8.8% active. AID 504332, 2011; further: potency means the concentration at half of the fitted maximal effect; on the % scale 0 is the no-effect control and ±100 the full control effect; nearly all actives have a fitted effect of over 75% in size
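Readings reflect AlphaScreen signal from monomethyl-H3K9 antibody detection. HMT at 20 nM; substrate b-H3K9 500 nM; cofactor SAM 20 uM; 2 h RT reaction; compounds tested as titrations in qHTS with 15 min preincubation.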
CtBP-E1A blk – qHTS Assay for Inhibitors of the CtBP/E1A Interaction. AID 651724, 2012. 340,000 tested, 0.49% active. CtBP / adenovirus E1A interaction (AlphaScreen). activity change, % (no concentration beside the values). AlphaScreen GST-E1A/His-CtBP binding, 1536-well; active compounds read low; in the data active means activity change below about -65%; inconclusive means mostly about -30% to -63%; further: on the % scale 0 is the no-effect control and ±100 the full control effect
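AlphaScreen with 125 nM GST-E1A and 125 nM His-CtBP (5X stocks) in Tris pH 8.0, 300 mM NaCl, BSA, Tween 20, TCEP. Compounds preincubated 2 h at 37 deg C, then glutathione donor/nickel acceptor beads added for 1 h at 37 deg C in dark.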
Six1-Eya2 blk – qHTS Assay for Inhibitors of the Six1/Eya2 Interaction. 360,000 tested, 0.56% active. AID 651725, 2012. activity change, % (concentration not given with the values). Homeobox protein SIX1 (Homo sapiens) + Protein phosphatase EYA2 (Homo sapiens), …. AlphaScreen GST-Six1/His-Eya2 binding, biochemical; active compounds read low; in the data active means activity change below about -65%; inconclusive means mostly about -30% to -63%; further: on the % scale 0 is the no-effect control and ±100 the full control effect
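AlphaScreen with GST-Six1 and His-Eya2 (5X mix: 250 nM and 500 nM), glutathione donor and nickel acceptor beads; buffer 50 mM Tris pH 8.0, 300 mM NaCl, 1 mM TCEP; 1 h at 37 C in the dark.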
JMJD2A Tudor – qHTS Assay for Inhibitors of JMJD2A-Tudor Domain. Lysine-specific demethylase 4A (Homo sapiens), O75164. AlphaScreen JMJD2A-Tudor / H3K4me3 peptide binding. Potency, µM (doses to about 114 µM), without a hit: at the top dose activity change, negative = inhibition, usual class: inhibitors. 390,000 tested, 4.4% active; further: potency means the concentration at half of the fitted maximal effect; on the % scale 0 is the no-effect control and ±100 the full control effect; nearly all actives have a fitted effect of over 50% in size
Target sequence (O75164 whole entry, looked up, the tested form may be a part): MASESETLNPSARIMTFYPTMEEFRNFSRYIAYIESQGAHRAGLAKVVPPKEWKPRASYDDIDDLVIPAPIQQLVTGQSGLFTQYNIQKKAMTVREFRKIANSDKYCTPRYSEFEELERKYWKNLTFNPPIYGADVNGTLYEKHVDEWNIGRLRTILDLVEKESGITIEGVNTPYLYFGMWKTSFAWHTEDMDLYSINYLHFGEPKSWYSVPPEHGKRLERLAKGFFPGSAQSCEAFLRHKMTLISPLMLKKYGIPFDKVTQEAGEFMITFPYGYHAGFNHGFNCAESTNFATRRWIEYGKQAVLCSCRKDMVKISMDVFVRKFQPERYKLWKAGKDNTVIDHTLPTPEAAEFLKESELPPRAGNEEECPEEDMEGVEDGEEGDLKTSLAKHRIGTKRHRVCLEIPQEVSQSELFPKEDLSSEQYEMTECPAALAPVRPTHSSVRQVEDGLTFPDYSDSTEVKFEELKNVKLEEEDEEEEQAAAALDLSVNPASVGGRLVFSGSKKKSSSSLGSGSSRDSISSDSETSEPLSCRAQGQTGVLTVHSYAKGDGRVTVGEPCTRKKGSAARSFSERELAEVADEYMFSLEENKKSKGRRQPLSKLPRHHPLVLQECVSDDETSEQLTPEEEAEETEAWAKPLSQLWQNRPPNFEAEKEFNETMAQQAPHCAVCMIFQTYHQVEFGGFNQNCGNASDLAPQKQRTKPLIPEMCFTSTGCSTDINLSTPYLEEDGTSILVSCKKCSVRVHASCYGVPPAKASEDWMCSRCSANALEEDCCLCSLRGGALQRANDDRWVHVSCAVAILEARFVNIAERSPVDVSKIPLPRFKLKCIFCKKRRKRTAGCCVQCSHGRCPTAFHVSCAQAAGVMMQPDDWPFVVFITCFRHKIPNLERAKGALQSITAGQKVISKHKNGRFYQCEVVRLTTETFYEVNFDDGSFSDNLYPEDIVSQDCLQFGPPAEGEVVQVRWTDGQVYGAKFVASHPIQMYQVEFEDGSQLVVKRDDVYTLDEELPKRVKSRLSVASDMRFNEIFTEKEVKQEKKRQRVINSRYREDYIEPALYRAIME
* = called active by the depositor; ? = inconclusive; / = no result given; ! = a repeat was not active; [ ] = remark or other dose. Rows were chosen to be rich in hits. Some 10% of all compounds tested hit in one or more screens of this group. Unless noted, the call rests on the fitted dose curve; in most records, active means well fitted inhibition curve with a large enough effect; inconclusive means small, poorly fitted or top-dose-only effect; inactive means no such curve, though single readings can be large or run the other way.

SMILES	HP1b binding inh	BAZ2B block	G9a block	CtBP-E1A blk	Six1-Eya2 blk	JMJD2A Tudor
O=C(OCC#CCSc1nnc(-c2cccs2)o1)c1ccc(F)cc1	/	/	/	/	/	50%
COc1cccc(/C=C2\SC(=S)N(NS(=O)(=O)c3ccccc3)C2=O)c1OC	0%	-38%	40µM*	/	-8	?
Cc1cccc(NCc2nnc3n2CCCCC3)c1C	17%[57 µM]	2%	0%[59 µM]	/	/	-21%
CC(=O)C[C@@H](O)CC(=O)[C@H]1OC(=O)[C@H](C)CCCCc2ccccc21	109%	/	/	4	7	-6%
Cc1ccc(N2CCN(CC(O)COc3cccc4ccccc34)CC2)cc1 (centres undefined)	?	35µM*	40µM*	/	?	45µM*
Cc1ccc2nc(-c3ccc(NC(=O)CN4C(=O)c5ccccc5C4=O)cc3)sc2c1	35%	11%	-18%[59 µM]	1	2	-9%
Cc1ccc(NC(=O)CN2C(=O)NC3(CCCc4ccccc43)C2=O)cc1S(=O)(=O)N1CCOCC1 (centres undefined)	36%	-27%	?	/	5	-2%[11.4 µM]
O=S1(=O)N=C(N(CCO)/N=C/c2ccncc2)c2ccccc21	-7%	-30%	?	-78*	-80*	-19%
CCCn1cc(S(=O)(=O)c2ccc(Cl)cc2)c(=O)c2cc(OC)ccc21	20%	?	2%	-2	-1	22µM*
Cc1cc(NC(=O)CSc2ccc3nnc(-c4ccc(F)cc4)n3n2)no1	-2%	-21%	79µM*	2	3	-9%
O=C(NCc1cccnc1)C(=O)NCC(c1cccnc1)N1CCN(c2ccccc2F)CC1 (centres undefined)	5%	?	-26%[59 µM]	/	/	-17%
O=c1[nH]c2ccccc2c(O)c1-[n+]1ccccc1	17%	-4%	?	-16	-9	-23%
COc1ccccc1C(=O)Nc1nc(N)n(-c2ccccc2)n1	33%	?	-10%[59 µM]	0	-4	4%
C=CCOc1ccc(/C(O)=C2/C(=O)C(=O)N(CCCN3CCOCC3)C2c2ccc(OC)cc2)cc1 (centres undefined)	9%	-4%	?	0	0	-29%
CCOC(=O)CCCCC(=O)c1[nH]c(=O)[nH]c1CSCCO	-30%	13µM*	?	11	0	79µM*
O=C1C(Cl)=C(Nc2cccc(O)c2)C(=O)N1Cc1ccccc1	?	?	35µM*	-2	-1	45µM*
CC(C)(C)C(=O)N1CCc2cc(-c3csc(N)n3)ccc21	-13%	50µM*	0%[0.501 µM]	24	4	-29%
NC(=O)Oc1ccc(Cc2ccccc2)cc1	/	/	2%[12.7 µM]	/	/	/
N#Cc1c(/N=C/C=C/c2ccccc2)sc2c1CCCC2	18µM*	22µM*	?	-24	-29	45µM*
COc1ccc(/C=N/Nc2ncc(-c3ccccc3)cn2)c(OC)c1	10%	-5%	-7%[59 µM]	-13	-1	?
O=C(CN1CCCC1)Nc1nc(-c2ccc3c(c2)CCN3C(=O)c2ccccc2F)cs1	-6%	-28%	?	-13	-29	?
C[C@H]1CN([C@@H](C)CO)C(=O)CCCn2nncc2CO[C@@H]1CN(C)S(=O)(=O)c1ccc(-c2ccccc2)cc1	/	/	/	-8	-14	/
COc1cc2c(cc1OC)CN(C(=O)/C=C/c1ccc([N+](=O)[O-])cc1)CC2	0%	?	50µM*	-25	-22	-29%
CCOc1cc(/C=N/Nc2nc(-c3cccc(S(=O)(=O)N4CCCC4)c3)cs2)ccc1O	-7%	?	35µM*	?	?	?
COc1ccc(C2CC(=O)N3CN(C4CCCCC4)CSC3=C2C#N)c(OC)c1 (centres undefined)	?	/	2.5µM*	/	/	3.5µM*
SMILES	HP1b binding inh	BAZ2B block	G9a block	CtBP-E1A blk	Six1-Eya2 blk	JMJD2A Tudor
COc1ccc(COC(=O)C2=C(C)NC(=O)CC2c2cccc(Cl)c2Cl)cc1 (centres undefined)	36%	5%	10%[59 µM]	/	/	-1%
CC/C(=C\c1ccc(N(C)C)cc1)c1ccncc1	?	/	/	?	?	22µM*
CCOC(=O)c1ccc(N=Nc2c(C)[nH]n(-c3ccccc3)c2=O)cc1	-27%	?	4µM*	/	?	?
CCN1/C(=C/c2cc[n+](CCCS(=O)(=O)[O-])c3ccccc23)Sc2ccccc21	-8%	?	25µM*	-12	0	-5%
O=C(CSc1nnc(C2CC2)n1-c1ccccc1)NCc1ccco1	22%	14%	79µM*	-1	0	-20%
Cc1cc(C)c2sc(NNC(=O)c3ccc(S(=O)(=O)N4CCc5ccccc5C4)cc3)nc2c1	5%	5.6µM*	?	-23	-4	3.5µM*
Cc1cc(C)nc(Nc2ccc(O)cc2)n1	43%	0%	19%	5	4	-11%
C=CCc1ccc(OCC(O)CN2CCN(Cc3ccc(Cl)cc3)CC2)c(OC)c1 (centres undefined)	12%	?	50µM*	-12	-23	-20%[57.1 µM]
COC(=O)c1c(NC(=O)CN2CCC3(O)CCCCC3C2c2cc(OC)ccc2OC)sc(C)c1C (centres undefined)	-16%	-38%	-21%	-14	-9	-24%
COc1ccc(NC(=O)c2ccccc2Sc2ccc(NC(C)=O)nc2)cc1	7%	?	20µM*	-3	3	-24%
Oc1cc2ccccc2cc1-c1n[nH]c(=S)o1	6%	?	4µM*	-9	-12	-23%
COc1ccc(N2CCN(C(=O)COC(=O)CSc3ccccc3)CC2)cc1	-12%	?	16µM*	-9	-13	?
COc1ccc(C2(O)CCN(CC(=O)Nc3nccs3)CC2)c(OC)c1	12%	-36%	-7%[59 µM]	1	-2	-6%
COCCNC(=O)c1ccc2c(c1)NC(=O)CS2	22%	-6%	-5%[59 µM]	6	0	-5%

Compound activity as filed in PubChem BioAssay.
